Experiments:
Assay in all cases: DAPPL (digital affinity profiling via proximity ligation, sequencing); 10 mM Tris-HCl pH 7.5, 50 mM NaCl, 1 mM DTT, 4% glycerol, room temperature, 30 min; GST-TFs on glutathione beads, 16-mer random dsDNA library, 0.1% formaldehyde crosslink after washing; high values mean tight binding
FLI1 = target: T1, FLI1 (Homo sapiens, UniProt Q01543 1-452); settings: protein: recombinant; tags: N-terminal GST; dsDNA, one strand shown
T1 sequence: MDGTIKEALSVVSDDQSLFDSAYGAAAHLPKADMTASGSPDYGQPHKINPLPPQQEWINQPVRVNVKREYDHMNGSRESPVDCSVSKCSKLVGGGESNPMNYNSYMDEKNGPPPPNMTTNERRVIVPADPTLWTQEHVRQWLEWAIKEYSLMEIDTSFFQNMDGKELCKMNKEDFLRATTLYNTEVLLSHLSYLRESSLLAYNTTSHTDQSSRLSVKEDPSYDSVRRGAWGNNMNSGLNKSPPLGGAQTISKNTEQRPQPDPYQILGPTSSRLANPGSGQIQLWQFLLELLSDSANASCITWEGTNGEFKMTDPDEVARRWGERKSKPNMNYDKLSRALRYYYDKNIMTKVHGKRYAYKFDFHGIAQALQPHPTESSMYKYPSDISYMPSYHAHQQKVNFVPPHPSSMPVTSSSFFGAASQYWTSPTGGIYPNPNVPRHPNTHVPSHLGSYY
Outline: (§1)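 The binding signal reported is, for every hexamer, its read frequency for a factor over its read frequency for the tag-only sample. Reads came from pools of yeast-expressed, GST-fused human transcription factors on glutathione beads, barcoded with DNA and mixed with that sample, which were incubated with 200 nmole of a random double-stranded 16-mer DNA library in Tris/NaCl/DTT/glycerol buffer at room temperature for 30 min. After washing, the pools were crosslinked with 0.1% formaldehyde, proximity-ligated with BsaI/T4 ligase for 1 h at 37 °C, PCR-amplified and sequenced on an Illumina NextSeq500.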

ELK1 = target: T2, ELK1 (Homo sapiens, UniProt P19419 1-428); settings: protein: recombinant; tags: N-terminal GST; dsDNA, one strand shown
T2 sequence: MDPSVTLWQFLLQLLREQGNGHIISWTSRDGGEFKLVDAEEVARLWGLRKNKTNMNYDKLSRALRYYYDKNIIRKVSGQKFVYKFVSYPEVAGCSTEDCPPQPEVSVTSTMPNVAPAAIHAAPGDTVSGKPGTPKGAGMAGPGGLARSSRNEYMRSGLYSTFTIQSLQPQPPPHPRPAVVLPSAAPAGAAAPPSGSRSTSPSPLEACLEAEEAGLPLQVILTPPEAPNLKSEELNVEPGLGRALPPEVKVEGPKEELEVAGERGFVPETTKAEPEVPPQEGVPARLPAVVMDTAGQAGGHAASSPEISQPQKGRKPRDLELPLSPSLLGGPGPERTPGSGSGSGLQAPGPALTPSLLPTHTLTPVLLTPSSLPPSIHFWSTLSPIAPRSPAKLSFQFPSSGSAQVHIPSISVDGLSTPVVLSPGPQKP
Outline: as §1

GABPA = target: T3, GABPA (Homo sapiens, UniProt Q06546 1-454); settings: protein: recombinant; tags: N-terminal GST; dsDNA, one strand shown
T3 sequence: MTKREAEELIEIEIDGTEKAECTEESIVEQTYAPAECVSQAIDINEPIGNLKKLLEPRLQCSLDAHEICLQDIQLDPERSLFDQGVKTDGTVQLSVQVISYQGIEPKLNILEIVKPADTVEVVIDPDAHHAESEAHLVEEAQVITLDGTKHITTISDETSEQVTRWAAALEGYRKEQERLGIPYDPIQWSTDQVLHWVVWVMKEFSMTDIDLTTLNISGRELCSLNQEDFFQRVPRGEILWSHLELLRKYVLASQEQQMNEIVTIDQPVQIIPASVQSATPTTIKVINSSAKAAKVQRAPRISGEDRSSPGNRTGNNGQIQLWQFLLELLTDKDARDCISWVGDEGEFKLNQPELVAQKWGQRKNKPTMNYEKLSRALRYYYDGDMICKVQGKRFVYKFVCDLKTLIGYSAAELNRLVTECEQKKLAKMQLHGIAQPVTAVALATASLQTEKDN
Outline: as §1

ERG = target: T4, ERG (Homo sapiens, UniProt P11308 1-479); settings: protein: recombinant; tags: N-terminal GST; dsDNA, one strand shown
T4 sequence: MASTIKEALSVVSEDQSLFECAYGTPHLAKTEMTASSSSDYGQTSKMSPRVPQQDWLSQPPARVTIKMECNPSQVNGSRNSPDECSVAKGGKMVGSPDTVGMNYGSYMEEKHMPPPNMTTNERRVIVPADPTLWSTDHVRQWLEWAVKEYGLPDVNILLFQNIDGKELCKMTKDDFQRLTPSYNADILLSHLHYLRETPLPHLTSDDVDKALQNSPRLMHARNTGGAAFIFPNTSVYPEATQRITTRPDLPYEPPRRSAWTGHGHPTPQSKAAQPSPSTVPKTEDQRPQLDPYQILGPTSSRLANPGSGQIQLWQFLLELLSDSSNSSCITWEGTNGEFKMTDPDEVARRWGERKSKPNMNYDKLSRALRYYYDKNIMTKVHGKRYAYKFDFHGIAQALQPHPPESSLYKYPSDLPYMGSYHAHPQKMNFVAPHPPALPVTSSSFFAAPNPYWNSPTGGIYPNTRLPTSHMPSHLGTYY
Outline: as §1

ELF1 = ELF1 (Homo sapiens, UniProt P32519 1-619); settings: protein: recombinant; tags: N-terminal GST; dsDNA, one strand shown
Chain of ELF1 (P32519 whole entry): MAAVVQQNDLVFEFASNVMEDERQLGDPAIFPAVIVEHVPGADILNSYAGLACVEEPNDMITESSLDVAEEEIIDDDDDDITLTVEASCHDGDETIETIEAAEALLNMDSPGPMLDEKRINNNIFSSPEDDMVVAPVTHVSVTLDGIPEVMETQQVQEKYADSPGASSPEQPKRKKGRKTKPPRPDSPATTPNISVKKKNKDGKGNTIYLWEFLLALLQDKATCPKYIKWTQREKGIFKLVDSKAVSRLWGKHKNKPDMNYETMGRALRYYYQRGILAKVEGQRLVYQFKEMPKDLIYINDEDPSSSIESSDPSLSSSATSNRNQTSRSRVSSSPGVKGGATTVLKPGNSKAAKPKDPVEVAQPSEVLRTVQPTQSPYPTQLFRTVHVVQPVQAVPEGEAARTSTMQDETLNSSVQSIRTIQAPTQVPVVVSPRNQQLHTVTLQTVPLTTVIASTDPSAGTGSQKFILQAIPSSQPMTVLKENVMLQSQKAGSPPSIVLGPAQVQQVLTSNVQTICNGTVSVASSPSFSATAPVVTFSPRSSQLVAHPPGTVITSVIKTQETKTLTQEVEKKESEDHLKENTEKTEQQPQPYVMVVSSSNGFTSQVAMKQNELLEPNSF
Outline: as §1

EHF = target: T5, EHF (Homo sapiens, UniProt Q9NZC4 1-300); settings: protein: recombinant; tags: N-terminal GST; dsDNA, one strand shown
T5 sequence: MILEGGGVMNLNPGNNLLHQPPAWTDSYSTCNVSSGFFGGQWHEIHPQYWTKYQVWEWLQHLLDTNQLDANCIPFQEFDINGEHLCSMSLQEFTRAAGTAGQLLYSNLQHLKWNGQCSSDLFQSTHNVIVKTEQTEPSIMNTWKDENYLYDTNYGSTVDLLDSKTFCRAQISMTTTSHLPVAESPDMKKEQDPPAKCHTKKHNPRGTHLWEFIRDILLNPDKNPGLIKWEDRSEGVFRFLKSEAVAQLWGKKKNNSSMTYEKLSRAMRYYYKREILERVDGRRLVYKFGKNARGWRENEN
Outline: as §1

SPI1 = SPI1 (Homo sapiens, UniProt P17947 1-270); settings: protein: recombinant; tags: N-terminal GST; dsDNA, one strand shown
Outline: as §1

SPIB = SPIB (Homo sapiens, UniProt Q01892 1-262); settings: protein: recombinant; tags: N-terminal GST; dsDNA, one strand shown
Chain of SPIB (Q01892 whole entry): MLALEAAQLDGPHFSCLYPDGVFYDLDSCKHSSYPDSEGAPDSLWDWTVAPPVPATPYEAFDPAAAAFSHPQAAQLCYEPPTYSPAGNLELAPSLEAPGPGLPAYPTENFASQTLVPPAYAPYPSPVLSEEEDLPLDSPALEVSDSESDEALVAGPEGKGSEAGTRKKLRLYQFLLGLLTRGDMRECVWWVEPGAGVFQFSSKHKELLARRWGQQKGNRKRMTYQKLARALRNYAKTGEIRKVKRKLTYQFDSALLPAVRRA
Outline: as §1

ELK3 = target: T6, ELK3 (Homo sapiens, UniProt P41970 1-407); settings: protein: recombinant; tags: N-terminal GST; dsDNA, one strand shown
T6 sequence: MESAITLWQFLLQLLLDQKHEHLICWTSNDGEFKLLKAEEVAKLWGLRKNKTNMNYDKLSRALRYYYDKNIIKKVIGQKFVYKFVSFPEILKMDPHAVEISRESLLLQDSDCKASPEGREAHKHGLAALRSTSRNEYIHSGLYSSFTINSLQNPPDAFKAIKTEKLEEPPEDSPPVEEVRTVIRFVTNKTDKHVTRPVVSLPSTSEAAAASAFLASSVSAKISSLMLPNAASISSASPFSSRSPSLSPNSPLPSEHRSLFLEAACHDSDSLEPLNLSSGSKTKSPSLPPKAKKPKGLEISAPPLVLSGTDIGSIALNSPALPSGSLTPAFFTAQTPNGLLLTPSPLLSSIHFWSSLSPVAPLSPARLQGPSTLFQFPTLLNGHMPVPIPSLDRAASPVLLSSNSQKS
Outline: as §1

FEV = target: T7, FEV (Homo sapiens, UniProt Q99581 1-238); settings: protein: recombinant; tags: N-terminal GST; dsDNA, one strand shown
T7 sequence: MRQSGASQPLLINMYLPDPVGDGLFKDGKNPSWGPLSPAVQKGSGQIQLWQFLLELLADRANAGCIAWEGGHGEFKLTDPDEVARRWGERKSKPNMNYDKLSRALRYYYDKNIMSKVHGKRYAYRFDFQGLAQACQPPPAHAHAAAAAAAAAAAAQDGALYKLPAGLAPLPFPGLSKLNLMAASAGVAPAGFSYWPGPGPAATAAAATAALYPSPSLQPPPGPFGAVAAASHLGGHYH
Outline: as §1

ETV5 = ETV5 (Homo sapiens, UniProt P41161 1-510); settings: protein: recombinant; tags: N-terminal GST; dsDNA, one strand shown
Chain of ETV5 (P41161 whole entry): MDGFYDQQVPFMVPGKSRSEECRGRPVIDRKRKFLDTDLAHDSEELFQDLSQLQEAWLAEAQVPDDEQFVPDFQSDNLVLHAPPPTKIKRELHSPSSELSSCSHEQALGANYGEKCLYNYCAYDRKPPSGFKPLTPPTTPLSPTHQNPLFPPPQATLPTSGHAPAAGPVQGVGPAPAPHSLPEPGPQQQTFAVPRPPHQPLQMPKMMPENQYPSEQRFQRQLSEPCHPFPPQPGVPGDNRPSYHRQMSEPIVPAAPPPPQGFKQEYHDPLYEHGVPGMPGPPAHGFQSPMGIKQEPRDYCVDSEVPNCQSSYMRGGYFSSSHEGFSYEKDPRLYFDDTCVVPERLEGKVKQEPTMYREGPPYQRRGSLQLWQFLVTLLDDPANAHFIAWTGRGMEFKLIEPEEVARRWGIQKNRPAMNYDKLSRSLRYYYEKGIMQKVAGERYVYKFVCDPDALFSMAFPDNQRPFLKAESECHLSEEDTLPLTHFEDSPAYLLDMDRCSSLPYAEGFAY
Outline: as §1

HSF1 = HSF1 (Homo sapiens, UniProt Q00613 1-529); settings: protein: recombinant; tags: N-terminal GST; chain copies: 3; dsDNA, one strand shown
Chain of HSF1 (Q00613 whole entry): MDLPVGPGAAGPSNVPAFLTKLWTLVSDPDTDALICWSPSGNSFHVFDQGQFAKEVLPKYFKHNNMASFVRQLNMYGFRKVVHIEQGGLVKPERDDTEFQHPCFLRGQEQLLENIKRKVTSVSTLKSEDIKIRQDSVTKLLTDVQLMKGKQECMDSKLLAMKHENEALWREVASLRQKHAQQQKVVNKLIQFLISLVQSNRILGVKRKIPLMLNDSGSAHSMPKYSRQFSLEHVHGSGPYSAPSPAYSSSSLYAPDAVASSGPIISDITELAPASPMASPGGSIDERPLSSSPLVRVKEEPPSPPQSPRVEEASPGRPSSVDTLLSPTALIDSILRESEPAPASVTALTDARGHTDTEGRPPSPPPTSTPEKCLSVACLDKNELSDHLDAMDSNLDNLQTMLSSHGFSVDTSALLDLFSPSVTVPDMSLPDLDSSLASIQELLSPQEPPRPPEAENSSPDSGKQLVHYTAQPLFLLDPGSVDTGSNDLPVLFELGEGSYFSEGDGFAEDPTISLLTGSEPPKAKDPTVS
Outline: as §1

SPIC = target: T8, SPIC (Homo sapiens, UniProt Q8N5J4 1-248); settings: protein: recombinant; tags: N-terminal GST; dsDNA, one strand shown
T8 sequence: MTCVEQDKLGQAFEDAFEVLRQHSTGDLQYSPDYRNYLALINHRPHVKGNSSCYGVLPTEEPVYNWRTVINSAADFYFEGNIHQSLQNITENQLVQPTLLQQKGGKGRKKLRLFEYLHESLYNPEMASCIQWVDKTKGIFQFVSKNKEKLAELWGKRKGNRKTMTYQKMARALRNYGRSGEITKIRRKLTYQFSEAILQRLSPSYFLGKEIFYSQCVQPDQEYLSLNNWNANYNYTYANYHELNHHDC
Outline: as §1

ELF4 = ELF4 (Homo sapiens, UniProt Q99607 1-663); settings: protein: recombinant; tags: N-terminal GST; dsDNA, one strand shown
Chain of ELF4 (Q99607 whole entry): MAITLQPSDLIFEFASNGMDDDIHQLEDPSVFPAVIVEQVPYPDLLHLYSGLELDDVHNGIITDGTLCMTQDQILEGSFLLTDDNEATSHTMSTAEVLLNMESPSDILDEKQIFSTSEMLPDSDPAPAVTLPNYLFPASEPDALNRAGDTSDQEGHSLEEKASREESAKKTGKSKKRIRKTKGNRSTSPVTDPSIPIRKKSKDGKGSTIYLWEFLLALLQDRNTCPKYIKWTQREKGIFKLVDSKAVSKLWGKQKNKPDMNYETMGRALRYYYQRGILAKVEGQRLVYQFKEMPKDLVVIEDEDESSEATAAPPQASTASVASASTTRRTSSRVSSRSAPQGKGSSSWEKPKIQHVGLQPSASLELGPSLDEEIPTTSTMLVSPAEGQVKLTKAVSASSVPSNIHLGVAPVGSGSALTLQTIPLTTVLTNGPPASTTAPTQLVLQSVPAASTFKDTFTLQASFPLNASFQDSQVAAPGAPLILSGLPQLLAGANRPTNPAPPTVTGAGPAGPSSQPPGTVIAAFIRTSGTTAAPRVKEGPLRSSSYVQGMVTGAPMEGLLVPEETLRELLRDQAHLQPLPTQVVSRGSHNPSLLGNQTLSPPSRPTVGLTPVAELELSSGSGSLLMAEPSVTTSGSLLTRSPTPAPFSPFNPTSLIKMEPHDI
Outline: as §1

ELK4 = target: T9, ELK4 (Homo sapiens, UniProt P28324-2 1-405); settings: protein: recombinant; tags: N-terminal GST; dsDNA, one strand shown
T9 sequence: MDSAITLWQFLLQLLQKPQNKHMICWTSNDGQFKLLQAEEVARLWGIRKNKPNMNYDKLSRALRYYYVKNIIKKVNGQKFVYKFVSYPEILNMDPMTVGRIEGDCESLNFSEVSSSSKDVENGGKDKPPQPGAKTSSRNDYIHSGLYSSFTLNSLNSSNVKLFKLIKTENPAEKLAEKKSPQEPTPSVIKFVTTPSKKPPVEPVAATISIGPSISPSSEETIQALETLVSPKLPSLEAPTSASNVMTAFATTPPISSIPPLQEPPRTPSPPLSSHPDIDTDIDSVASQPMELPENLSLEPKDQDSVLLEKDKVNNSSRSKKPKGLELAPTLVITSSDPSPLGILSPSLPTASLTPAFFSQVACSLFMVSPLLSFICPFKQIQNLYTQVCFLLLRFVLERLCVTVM
Outline: as §1

ELF3 = target: T10, ELF3 (Homo sapiens, UniProt P78545 1-371); settings: protein: recombinant; tags: N-terminal GST; dsDNA, one strand shown
T10 sequence: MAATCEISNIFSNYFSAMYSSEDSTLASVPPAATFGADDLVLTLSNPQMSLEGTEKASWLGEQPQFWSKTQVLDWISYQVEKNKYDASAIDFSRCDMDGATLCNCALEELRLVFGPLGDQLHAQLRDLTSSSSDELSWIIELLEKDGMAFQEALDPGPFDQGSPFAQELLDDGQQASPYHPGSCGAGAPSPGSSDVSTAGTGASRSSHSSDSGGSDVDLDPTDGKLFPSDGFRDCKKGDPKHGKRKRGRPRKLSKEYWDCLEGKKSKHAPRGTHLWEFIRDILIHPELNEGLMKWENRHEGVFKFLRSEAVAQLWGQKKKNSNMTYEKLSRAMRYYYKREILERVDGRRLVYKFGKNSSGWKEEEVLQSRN
Outline: as §1

CRX = CRX (Homo sapiens, UniProt O43186 1-299); settings: protein: recombinant; tags: N-terminal GST; dsDNA, one strand shown
Chain of CRX (O43186 whole entry): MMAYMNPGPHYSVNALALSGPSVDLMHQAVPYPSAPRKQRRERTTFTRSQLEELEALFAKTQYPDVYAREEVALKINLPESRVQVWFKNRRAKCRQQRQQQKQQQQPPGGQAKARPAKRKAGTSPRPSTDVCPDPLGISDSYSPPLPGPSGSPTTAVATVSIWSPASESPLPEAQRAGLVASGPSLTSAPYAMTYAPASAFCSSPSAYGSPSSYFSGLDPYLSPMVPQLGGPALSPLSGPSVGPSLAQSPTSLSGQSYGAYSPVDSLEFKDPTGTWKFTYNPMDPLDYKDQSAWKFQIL
Outline: as §1

ETV1 = ETV1 (Homo sapiens, UniProt P50549 1-477); settings: protein: recombinant; tags: N-terminal GST; dsDNA, one strand shown
Chain of ETV1 (P50549 whole entry): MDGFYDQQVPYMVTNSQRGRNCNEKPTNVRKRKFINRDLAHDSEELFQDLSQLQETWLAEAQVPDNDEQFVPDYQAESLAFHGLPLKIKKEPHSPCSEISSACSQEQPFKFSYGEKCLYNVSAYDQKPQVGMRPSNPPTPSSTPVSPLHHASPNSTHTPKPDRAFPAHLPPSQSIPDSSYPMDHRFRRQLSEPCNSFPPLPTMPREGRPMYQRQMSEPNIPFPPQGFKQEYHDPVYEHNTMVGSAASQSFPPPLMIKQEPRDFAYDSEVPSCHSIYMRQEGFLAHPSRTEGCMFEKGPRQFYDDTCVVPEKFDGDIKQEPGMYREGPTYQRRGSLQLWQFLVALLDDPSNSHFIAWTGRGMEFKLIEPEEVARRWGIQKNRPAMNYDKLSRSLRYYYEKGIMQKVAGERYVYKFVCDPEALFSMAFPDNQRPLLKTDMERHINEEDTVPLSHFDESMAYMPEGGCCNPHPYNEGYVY
Outline: as §1

Sequence | binding signal (FLI1) | binding signal (ELK1) | binding signal (GABPA) | binding signal (ERG) | binding signal (ELF1) | binding signal (EHF) | binding signal (SPI1) | binding signal (SPIB) | binding signal (ELK3) | binding signal (FEV) | binding signal (ETV5) | binding signal (HSF1) | binding signal (SPIC) | binding signal (ELF4) | binding signal (ELK4) | binding signal (ELF3) | binding signal (CRX) | binding signal (ETV1)
CTTGGC | 1.19 fold enrichment (6-mer frequency, TF over GST control) | 1.23 fold enrichment (6-mer frequency, TF over GST control) | 1.25 fold enrichment (6-mer frequency, TF over GST control) | 1.12 fold enrichment (6-mer frequency, TF over GST control) | 1.14 fold enrichment (6-mer frequency, TF over GST control) | 1.22 fold enrichment (6-mer frequency, TF over GST control) | 1.18 fold enrichment (6-mer frequency, TF over GST control) | 1.2 fold enrichment (6-mer frequency, TF over GST control) | 1.18 fold enrichment (6-mer frequency, TF over GST control) | 1.24 fold enrichment (6-mer frequency, TF over GST control) | 1.1 fold enrichment (6-mer frequency, TF over GST control) | 1.03 fold enrichment (6-mer frequency, TF over GST control) | 1.14 fold enrichment (6-mer frequency, TF over GST control) | 1.21 fold enrichment (6-mer frequency, TF over GST control) | 1.42 fold enrichment (6-mer frequency, TF over GST control) | 1.19 fold enrichment (6-mer frequency, TF over GST control) | 1.03 fold enrichment (6-mer frequency, TF over GST control) | 1.15 fold enrichment (6-mer frequency, TF over GST control)
AGCCTC | 1.39 fold enrichment (6-mer frequency, TF over GST control) | 1.3 fold enrichment (6-mer frequency, TF over GST control) | 1.31 fold enrichment (6-mer frequency, TF over GST control) | 1.21 fold enrichment (6-mer frequency, TF over GST control) | 1.25 fold enrichment (6-mer frequency, TF over GST control) | 1.13 fold enrichment (6-mer frequency, TF over GST control) | 1.26 fold enrichment (6-mer frequency, TF over GST control) | 1.07 fold enrichment (6-mer frequency, TF over GST control) | 1.21 fold enrichment (6-mer frequency, TF over GST control) | 1.27 fold enrichment (6-mer frequency, TF over GST control) | 1.27 fold enrichment (6-mer frequency, TF over GST control) | 1.3 fold enrichment (6-mer frequency, TF over GST control) | 1.25 fold enrichment (6-mer frequency, TF over GST control) | 1.36 fold enrichment (6-mer frequency, TF over GST control) | 1.13 fold enrichment (6-mer frequency, TF over GST control) | 1.22 fold enrichment (6-mer frequency, TF over GST control) | 1.33 fold enrichment (6-mer frequency, TF over GST control) | 1.13 fold enrichment (6-mer frequency, TF over GST control)
